Assay outcomes deposited in PubChem BioAssay by National Center for Advancing Translational Sciences (NCATS).
In the library only some 11% were active in any assay of this set; here they are far more common.
Luciferase inh: inhibitors of firefly (Photinus pyralis) luciferase | P08659 | purified P. pyralis luciferase, luminescence, biochemical | Potency, µM (doses to about 115 µM), hits mostly inhibitors | hit rate 2.5% among 76,000; also: nearly all actives have a fitted effect of over 65% in size
Target sequence (P08659 whole entry, looked up): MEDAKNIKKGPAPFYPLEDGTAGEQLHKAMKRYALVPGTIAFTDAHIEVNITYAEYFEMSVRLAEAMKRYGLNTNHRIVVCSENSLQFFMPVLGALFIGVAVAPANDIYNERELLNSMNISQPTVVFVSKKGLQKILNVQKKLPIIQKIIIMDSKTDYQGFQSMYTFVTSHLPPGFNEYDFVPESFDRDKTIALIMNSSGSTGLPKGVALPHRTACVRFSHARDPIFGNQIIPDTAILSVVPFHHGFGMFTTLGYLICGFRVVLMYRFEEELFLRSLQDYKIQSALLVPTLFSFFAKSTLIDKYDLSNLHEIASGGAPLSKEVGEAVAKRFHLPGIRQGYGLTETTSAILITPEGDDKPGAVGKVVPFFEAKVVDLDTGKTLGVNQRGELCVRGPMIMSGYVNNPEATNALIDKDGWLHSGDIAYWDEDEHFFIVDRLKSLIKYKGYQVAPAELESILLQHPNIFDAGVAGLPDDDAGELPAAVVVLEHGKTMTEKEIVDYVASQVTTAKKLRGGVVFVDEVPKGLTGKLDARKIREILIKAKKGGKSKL
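FLuc 10nM, D-luciferin 10uM, ATP 10uM, Mg acetate 10mM, Tris acetate pH 7.5, Tween/BSA; cpd qHTS; enzyme added last; CCD luminescence.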
NIH3T3 tox: cytotoxic compounds in NIH 3T3 cells; AID 1345082; Potency, µM (doses to about 96.7 µM), for inactives: at the highest dose activity change, negative = cytotoxicity, usual class: inhibitors; NIH 3T3 viability, CellTiter-Glo ATP luminescence, 48-72 h; hit rate 4.3% among 94,000; also: nearly all actives have a fitted effect of over 55% in size
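Cytotoxicity is measured as loss of cellular ATP: NIH 3T3 cells (400/well) are exposed to compound for 48 or 72 hr at 37 °C, then CellTiter-Glo luminescence is imaged after 10 min at room temperature.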
HEK cytotox: cytotoxic compounds in HEK 293 cells; Potency, µM (doses to about 115 µM), without a hit: at the top dose activity change, negative = cytotoxicity, hits mostly inhibitors; HEK 293 viability, ATP luminescence (CellTiter-Glo), 48-72 h; hit rate 6.6% among 94,000; AID 1345083; also: nearly all actives have a fitted effect of over 60% in size
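HEK 293 cells seeded at 250 cells/well were exposed to compound for 48 or 72 hr at 37 degree Celsius. Viability taken as ATP content by CellTiter-Glo luminescence.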
NPR1 antag: human Npr1 receptor antagonism | P16066 | HEK293 hNpr1 GloSensor cGMP, ANP-stimulated luminescence | Potency, µM (series often up to 46.3 µM), for the others: at the highest dose activity change, negative = inhibition, usual class: inhibitors | hit rate 1.6% among 76,000 | AID 1347048; calls by dose curve; also: nearly all actives have a fitted effect of over 60% in size
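HEK293 cells stably expressing human Npr1 and cGMP GloSensor pGS-40F, loaded 2 h with 2% GloSensor reagent, given compound 30 min at room temperature. Luminescence read before and 20 min after 0.1 nM hNppA.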
* hit, by the source's call; [ ] = dose if it differs, or a comment. Unless noted, calls follow the shape of the dose curve; as a rule, active = well fitted curve in the direction sought with a large enough effect; inconclusive = small, poorly fitted or top-dose-only effect, or another doubt; inactive = no such curve, though single readings can be large; an effect the other way counts as inactive or inconclusive. % is scaled to controls: 0 for no effect and ±100 for the full control effect; potency is read from the fitted curve at half-maximal effect.

How did COc1ccc(-c2nc(C3CC3)nc3c2CN(C(=O)c2ccccc2)CC3)cc1 do in these assays?
NIH3T3 tox: inconclusive; HEK cytotox: -11.6%

Results for O=C(NC[C@H]1Cn2cc(-c3ccccc3)nc2CO1)c1ccc2c(c1)OCO2 ?
Luciferase inh: inconclusive; NIH3T3 tox: inconclusive; HEK cytotox: inconclusive; NPR1 antag: -28.9%[70.6 µM]

How did Cc1ccc(Nc2ccnc(N3CCCC(C(=O)NCCc4ccccc4)C3)n2)cc1 (centres undefined) do in these assays?
NIH3T3 tox: 28.2µM*; HEK cytotox: inconclusive

How did COCC(=O)NC1CCN(c2nccc(Nc3ccc(C)cc3)n2)CC1 do in these assays?
NIH3T3 tox: 35.5µM*; HEK cytotox: inconclusive

How did CN(c1ccccc1)c1ccc2c(n1)CN(Cc1ccc(F)cc1)C(=O)CO2 do in these assays?
Luciferase inh: 50.1µM*; NIH3T3 tox: 89.1µM*; HEK cytotox: inconclusive; NPR1 antag: inconclusive

How did CN(Cc1ccc(F)cc1)S(C)(=O)=O do in these assays?
Luciferase inh: inactive; NIH3T3 tox: -10.1%[174 µM]; HEK cytotox: -2.6%[230 µM]; NPR1 antag: 0.0%[70.6 µM]

What do the screens show for `COc1ccccc1-c1nc(C(=O)NCCc2ccc(Cl)cc2)n2ccncc12`?
NIH3T3 tox: 28.2µM*; HEK cytotox: inconclusive

What do the screens show for `CC(=O)Nc1cccc(-c2cc(C(=O)NCc3c(C)cc(C)[nH]c3=O)c3c(c2)N(C(C)C)CCO3)c1`?
Luciferase inh: inactive; NIH3T3 tox: 44.7µM*; HEK cytotox: inconclusive; NPR1 antag: 1.0%

Results for O=C(NC1CCN(Cc2ccccc2)CC1)C1CN(C2CCCCC2)C(=O)N1 (centres undefined) ?
NIH3T3 tox: -17.2%; HEK cytotox: inconclusive

How did Cc1ccccc1C(=O)N1CCN(C(=O)c2nc3cccnc3n(C3CCCC3)c2=O)CC1 do in these assays?
NIH3T3 tox: inconclusive; HEK cytotox: -3.4%

How did Cn1ccnc1-c1ccc(N2CCCC(CO)(CCOc3ccccc3)C2)nn1 (centres undefined) do in these assays?
Luciferase inh: inactive; NIH3T3 tox: inconclusive; HEK cytotox: 31.6µM*; NPR1 antag: inconclusive

What do the screens show for `COc1cc(OC)cc(C(=O)N2CCC3(CC2)NC(=O)N(c2cccc(Cl)c2)N3)c1`?
Luciferase inh: inactive; NIH3T3 tox: inconclusive; HEK cytotox: inconclusive; NPR1 antag: 5.9%

What do the screens show for `CCN1Cc2nc(OC)c(CNC(=O)C(C)n3cc(C)cn3)cc2C1=O` (centres undefined)?
Luciferase inh: inactive; NIH3T3 tox: -13.6%; HEK cytotox: -7.5%; NPR1 antag: 8.0%

How did O=[N+]([O-])c1cccc(-c2noc([C@@H]3C[C@@H](O)CN3Cc3ncc[nH]3)n2)c1 do in these assays?
Luciferase inh: inactive; NIH3T3 tox: -19.7%[174 µM]; HEK cytotox: -16.6%[172 µM]; NPR1 antag: 3.4%[70.6 µM]

What do the screens show for `CC(C)CNC(=O)Cc1ccc(N(Cc2ccccc2)C(=O)c2ccco2)cc1`?
Luciferase inh: inactive; NIH3T3 tox: inconclusive; HEK cytotox: inconclusive; NPR1 antag: -12.2%

How did O=C(NC1CCCC1)N1CCCC(C(=O)N2CCC(c3nc4ccncc4[nH]3)CC2)C1 (centres undefined) do in these assays?
NIH3T3 tox: -3.2%; HEK cytotox: inactive

How did O=C(NCc1ccccc1)c1nc2sccn2c1-c1ccc(C(F)(F)F)cc1 do in these assays?
NIH3T3 tox: inconclusive; HEK cytotox: 39.8µM*

How did Cn1ncc2c(C(=O)NCCc3ccc(F)cc3)cc(-c3ccc(Cl)cc3)nc21 do in these assays?
NIH3T3 tox: -12.5%; HEK cytotox: inconclusive

How did Cc1nn2c(c1-c1cccc3cn[nH]c13)N(C(=O)COc1ccccc1C(N)=O)CCC2 do in these assays?
Luciferase inh: inactive; NIH3T3 tox: 25.1µM*; HEK cytotox: inactive; NPR1 antag: -20.3%[70.6 µM]

How did CC1=C[C@@H](CNS(=O)(=O)c2ccc(C)cc2)[C@H](C(C)C)C[C@H]1CC(=O)N(C)Cc1cccnc1 do in these assays?
Luciferase inh: inactive; NIH3T3 tox: 11.2µM*; HEK cytotox: 44.7µM*; NPR1 antag: -18.5%

What do the screens show for `COCCCNC(=O)c1cn2cc(-c3ccc(OC)cc3)sc2n1`?
NIH3T3 tox: 39.8µM*; HEK cytotox: 79.4µM*

What do the screens show for `CN(Cc1ccc(-c2ccccc2)cc1)C(=O)Cc1ccc(F)cc1`?
Luciferase inh: inactive; NIH3T3 tox: 35.5µM*; HEK cytotox: 50.1µM*; NPR1 antag: -24.4%[70.6 µM]

What do the screens show for `COCCOc1ccc2c(n1)CCN(C(=O)CC1CCCC1)C2`?
Luciferase inh: inactive; NIH3T3 tox: -19.1%; HEK cytotox: inconclusive; NPR1 antag: -6.8%

What do the screens show for `Cn1cc(CN2C[C@H](C(=O)Nc3cccc(F)c3)C[C@@H]2c2cccc(C(F)(F)F)c2)cn1`?
Luciferase inh: inactive; NIH3T3 tox: inconclusive; HEK cytotox: inconclusive; NPR1 antag: -4.8%

Results for CN1CCN(c2ccc3ncc(Nc4ccc(F)cc4)n3n2)CC1 ?
Luciferase inh: inactive; NIH3T3 tox: 100µM*; HEK cytotox: 112µM*; NPR1 antag: 0.9%[70.6 µM]

How did CC(=O)Nc1ccc(C2(C(=O)N3CCN(c4ccccc4)CC3)CCCCC2)cc1 do in these assays?
Luciferase inh: inactive; NIH3T3 tox: inconclusive; HEK cytotox: inconclusive; NPR1 antag: -12.0%

Results for COCCCNC(=O)[C@@H]1CCCN1c1nccc(Nc2ccccc2OC)n1 ?
NIH3T3 tox: -16.0%; HEK cytotox: -3.0%

Results for CCOCC1(C)COc2ccc(C(=O)NCc3cc(OC)cc(OC)c3)cc2N1 (centres undefined) ?
Luciferase inh: inactive; NIH3T3 tox: -9.5%[138 µM]; HEK cytotox: inconclusive; NPR1 antag: -21.7%[70.6 µM]

How did O=C(Nc1cnc(-c2ccccc2)nc1)c1ccc(F)c(F)c1 do in these assays?
Luciferase inh: inactive; NIH3T3 tox: inactive; HEK cytotox: 10.0%; NPR1 antag: 3.0%

Results for OCCC#Cc1ccc(CN2CCC(CO)(Cc3ccccc3Cl)CC2)cc1 ?
Luciferase inh: inactive; NIH3T3 tox: inconclusive; HEK cytotox: inconclusive; NPR1 antag: -4.9%

Results for O=C(NCc1cccs1)c1nc2cccnc2n(Cc2ccccc2)c1=O ?
NIH3T3 tox: -29.5%; HEK cytotox: -11.0%

What do the screens show for `COc1ccc(-c2cc(N3CCC(NC(=O)COc4cccc(C)c4)CC3)n[nH]2)cc1`?
Luciferase inh: inactive; NIH3T3 tox: 39.8µM*; HEK cytotox: inconclusive; NPR1 antag: inconclusive

What do the screens show for `CCOC(=O)c1ccccc1NC(=O)CN1C(=O)NC(c2ccc(Cl)cc2)C2=C1COC2=O` (centres undefined)?
Luciferase inh: inactive; NIH3T3 tox: 39.8µM*; HEK cytotox: inconclusive; NPR1 antag: -12.3%
